Data published in PubChem BioAssay (NCATS).
Records with an inconclusive call do not appear. A number with no mark means an inactive call. The call rests on the fitted dose curve; in most records, active means well fitted inhibition curve with a large enough effect; inconclusive means small, poorly fitted or top-dose-only effect; inactive means flat fitted curve, though single readings scatter.

What follows are molecules tested against Calcium and integrin-binding protein 1 (Homo sapiens) (UniProt Q99828) (assay: Primary qHTS for Identification of Calcium Integrin Binding Protein 1 (CIB1) Competitor (AID 1508620; further: top concentration of the series differs between compounds)). Conditions: CIB1-GST / FITC-alphaIIb peptide fluorescence polarization; series mostly up to 114 µM; activity change, negative = inhibition: at the top concentration.
How it was run: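 Fluorescence polarization competition: GST-tagged CIB1 (1 uM final) preincubated with compound 15 min at room temperature, then FITC-labelled alphaIIb peptide (100 nM final) added. After 15 min at room temperature, polarization read at Ex 480/Em 540.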
On the % scale 0 is the no-effect control and ±100 the full control effect.

Chain of Calcium and integrin-binding protein 1 (Homo sapiens) (Q99828 whole entry, looked up): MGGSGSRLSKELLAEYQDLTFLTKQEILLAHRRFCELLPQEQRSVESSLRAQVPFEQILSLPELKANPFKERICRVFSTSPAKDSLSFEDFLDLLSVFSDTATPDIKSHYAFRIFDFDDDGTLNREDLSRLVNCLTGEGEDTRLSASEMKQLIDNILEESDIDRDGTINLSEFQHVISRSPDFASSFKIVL

SMILES	activity change, negative = inhibition [%]
Oc1ccc(CNc2cccc(C(F)(F)F)c2)c2cccnc12	15
COc1ccc(C2=Nn3c(nnc3-c3ccc(OC)cc3)SC2)cc1	2.94
O=C(OCC#CCSc1nnc(-c2ccccc2)o1)c1ccc(F)cc1	4.65
N#Cc1ccccc1OC1=NS(=O)(=O)c2ccccc21	3.75
Cc1cc2c(s1)c1cnn(Cc3c(Cl)cccc3Cl)c(=O)c1n2C	9.2
Cc1cc(NS(=O)(=O)c2ccc(NC(=O)Cc3ccc(Cl)c(C(F)(F)F)c3)cc2)no1	-11.6
Cn1c2cc(Br)sc2c2cnn(Cc3c(F)cccc3F)c(=O)c21	1.55
CCCCN(C)C(=O)Cn1nc(-c2ccc(OC)cc2)ccc1=O	0.31
Cc1cc(NS(=O)(=O)c2ccc(NC(=O)Cc3cccc(Cl)c3)cc2)no1	-13.8
Cc1cc(C)nc(NC(=S)N2CCN(c3nncs3)CC2)c1	-0.572
Cc1cc(C)nc(NC(=S)N2CCN(c3ccc(F)c(F)c3)CC2)c1	-1.52
O=C(Nc1ccc(Cl)c(Cl)c1)Nc1nc(-c2ccncc2)cs1	-5.61
O=C(NCC#CCSc1nnc(-c2cccc3ccccc23)o1)c1cccs1	4.13
Cc1cc(C)nc(NC(=S)N2CCN(c3ncccc3C#N)CC2)c1	-3.29
Cc1ccccc1N(C)C1=N[S+](=O)([O-])c2ccccc21	-6.57
COc1ccc(OC)c(-c2nnc3n2N=C(c2ccc(OC)c(OCC4CC4)c2)CS3)c1	-6.74
CC(=O)Nc1cccc(S(=O)(=O)N2CCN(S(=O)(=O)c3ccc4c(c3)OCCO4)CC2)c1	3.22
O=C(Nc1ccc(F)c(C(F)(F)F)c1)Nc1cccc(-c2ccncc2)n1	6.89
